Source: PubChem BioAssay (EPA / NIEHS)
The source made the active and inactive calls. The calls were made as follows: active = hit-call score of the fitted dose curve at least 0.9, where 1 is the maximum; inactive = score below 0.9.

Read-out: growth arrest and DNA damage 45 (GADD45B), GADD45B (gene 4616)
Assay: LTEA_HepaRG_GADD45B: Life Technologies and Expression Analysis (LTEA) Assay for growth arrest and DNA damage 45 (GADD45B) using HepaRG (AID 2283461)
Details: mRNA level, 48 h; actives raise or lower the signal
Protocol: LTEA_HepaRG is a cell based, multiplexed-readout assay that uses HepaRG, a human liver cell line, with measurements taken at 48 hours after chemical dosing on a 96-well plate.LTEA_HepaRG_GADD45B is one of 102 assay component(s) measured in the LTEA HepaRG cell culture assay. It is a marker of Cell proliferation, survival, death.Data from the assay component LTEA_HepaRG_GADD45B was analyzed into 1 endpoint. This assay endpoint, LTEA_HepaRG_GADD45B, was analyzed with bidirectional fitting relative to DMSO as the negative control and baseline of activity. Using a type of inducible reporter, measures of mRNA induction for gain or loss-of-signal activity can be used to understand regulation of transcription factor activity. To generalize the intended target to other relatable targets, this assay endpoint is annotated to the mutagenicity response intended target family, where the subfamily is Cell proliferation, survival, death.
A total of 1060 chemcials from the ToxCast library were tested in eight-point concentration-response experiments. Cell culture and cytotoxicity assays were conducted at Thermo Fisher Scientific's Custom Services facility (Madison, WI). A single lot of human HepaRG cells (Thermo Fisher Scientific, Frederick, MD) was used for the cell culture experiments. 96-well format collagen type I coated plates of human HepaRG cells were prepared using established methods. Briefly, cryopreserved HepaRG cells were thawed, plated at a density of approximately 100,000 cells/well in HepaRG Thaw, Plate, and General Purpose media (HPRG770, Thermo Fisher Scientific), and incubated for 48 hours. 0.5% DMSO was selected as vehicle control to balance the requisite need of DMSO in HepaRG cultures to maintain differentiation (for example, baseline metabolism, proportions of hepatocytes vs. cholangiocytes), while enabling further hepatic receptor pathway activation (for example, PXR and CAR) in response to chemical exposure. 48 hours after plating, the culture medium was replaced with HepaRG Serum-Free Incudtion Media. Cells were exposed to each test chemical in duplicate and maintained in CO2 incubators for another 48 hours. Chemical plates were thawed to room temperature and 200x concentrations of treatment groups were prepared. 8-point conentration-reponse curves were made with the highest exposure at 100 uM, followed by half-log dilutions, all in 0.5% DMSO. Each test plate contained variouse controls, induction positive controls (1mM phenobarbital), cytotoxicity positive controls ([…] aflatoxin B1), vehicle controls (0.5% DMSO), and total lysis controls (0.5% DMSO). Cell morphology images were taken using an Essen IncuCyte FLR automated microscope, with six 96-well plates imaged in about 24 minutes. Images were captured and exported and JPEG files. Spent culture media was transfered to black-well plates for the LDH assay, and remaining media was sorted at -80 C for later use. Cells were treated with RLT buffer and frozen until shipped for gene expression analysis. Total RNA was isolated from the cell suspension in 75 uL of Buffer RLT (Qiagen, Germantown, MD 20874) by Quintiles/Expression Analysis (Durham, NC) using a custom isolation procedure. Total RNA from each plate well was transferred to a preamplification plate. Fluidigm's 96.96 Dynamic ArrayTM (Fluidigm, Amsterdam, the Netherlands) technology was used for gene expression analyses by quantitative reverse transcription polymerase chain reaction (qRT-PCR, performed by Quintiles/Expression Analysis, Durham, NC)89. Standard TaqManTM Assays (Applied Biosystems/ThermoFisher Scientific, Foster City, CA) were used to assess the expression of 93 genes selected based on their selectivity and sensitivity to important hepatic receptors known to be modulated by environmental chemicals; importance in human hepatocyte functionality; and hepatotoxicity. […]

Structure (SMILES)	outcome	AC50
CO[C@H]1/C=C/O[C@@]2(C)Oc3c(C)c(O)c4c(O)c(c(/C=N/N5CCN(C)CC5)c(O)c4c3C2=O)NC(=O)/C(C)=C\C=C\[C@H](C)[C@H](O)[C@@H](C)[C@@H](O)[C@@H](C)[C@H](OC(C)=O)[C@@H]1C	inactive	
COc1cccc([C@H](O)C2CCN(CCc3ccc(F)cc3)CC2)c1OC	inactive	
CN(C)c1ccc(C(=C2C=CC(=[N+](C)C)C=C2)c2ccc(N(C)C)cc2)cc1		3.56 µM (active)
CC(C)(C)c1cc(/C=C2\SC(N)=NC2=O)cc(C(C)(C)C)c1O		35.5 µM (active)
O=C(Nc1ccc(Cl)cc1)Nc1ccc(Cl)c(Cl)c1		22.9 µM (active)
CCCOC(=O)c1cc(O)c(O)c(O)c1	inactive	
NCc1cccc(C2CCN(C(=O)c3ccc(C#Cc4ccccc4F)o3)CC2)c1	inactive	
OCCO	inactive	
CCN(Cc1cccc(S(=O)(=O)O)c1)c1ccc(C(=C2C=CC(=[N+](CC)Cc3cccc(S(=O)(=O)O)c3)C=C2)c2ccccc2S(=O)(=O)[O-])cc1	inactive	
Cc1oc2c(NC(=O)c3c(Cl)cccc3Cl)cccc2c1C(C)(C)O		75.6 µM (active)
OC12N=C(c3ccccc3)SC1Cc1cc(Cl)ccc12 (stereo not given)		3.34 µM (active)
Cc1occc1C(=O)Nc1ccc(C(=O)N2CCC(F)(F)/C(=C\C(=O)N3CCC(N4CCCCC4)CC3)c3ccccc32)cc1	inactive	
CCCCCCCCCCCO	inactive	
Cc1ccc(C(C)C)cc1	inactive	
c1ccc2n[nH]nc2c1	inactive	
Oc1ccc2ccccc2c1	inactive	
O=CCCCC=O	inactive	
CCCCCCCCCCCCO	inactive	
O=C(O)Cc1cc(I)c(Oc2ccc(O)c(I)c2)c(I)c1		50 µM (active)
CCO[Si](CCCNC(N)=O)(OCC)OCC	inactive	

Structure (SMILES)	outcome	AC50
CN1C(=O)N(c2ccccc2Br)Cc2cnc(Nc3ccc4c(c3)OCC(CO)O4)nc21 (stereo not given)		81.6 µM (active)
c1ccc2ccccc2c1	inactive	
CC[C@@H]1C[C@H](N(Cc2cc(C(F)(F)F)cc(C(F)(F)F)c2)C(C)=O)c2cc(C(F)(F)F)ccc2N1C(=O)OC(C)C	inactive	
CC(=O)N1CCN(c2ccc(OC[C@H]3CO[C@](Cn4ccnc4)(c4ccc(Cl)cc4Cl)O3)cc2)CC1	inactive	
Cc1ccc2oc(CN(Cc3ccccc3)C(=O)Nc3c(F)cc(F)cc3F)c(-c3ccc(Cl)cc3)c2c1	inactive	
O=C1O[C@H]([C@@H](O)CO)C(O)=C1O	inactive	
CCCCCCCCCCCC[N+](C)(C)C		84.1 µM (active)
Cc1cc(F)ccc1-c1cc(N2CC[C@@H](O)[C@H]2CO)ncc1N(C)C(=O)C(C)(C)c1cc(C(F)(F)F)cc(C(F)(F)F)c1		76 µM (active)
COc1cc(C(=O)NC2CCN(C)CC2)ccc1Nc1ncc2c(n1)N(C1CCCC1)CC(F)(F)C(=O)N2C		25.4 µM (active)
Cc1cn([C@H]2C[C@H](N=[N+]=[N-])[C@@H](CO)O2)c(=O)[nH]c1=O	inactive	
CC1=CC(=O)/C(=C(/C)O)C(=O)O1	inactive	
CCOC(=O)O[C@H](C)OC(=O)c1ccc2c(c1)cc(C(=O)NC1CCN(C(C)C)CC1)n2Cc1cc(-c2ccc(Cl)s2)on1	inactive	
O=c1[nH]sc2ccccc12	inactive	
CN(C)C(=O)C1(N2CCCCC2)CCN(CC[C@@]2(c3ccc(Cl)c(Cl)c3)CN(C(=O)c3ccccc3)CCO2)CC1		29 µM (active)
CC(C)(c1cc(Br)c(O)c(Br)c1)c1cc(Br)c(O)c(Br)c1		74.5 µM (active)
CCCCOC(=O)c1ccc(O)cc1	inactive	
NC(=O)c1nc(-c2cccc(-c3cc(F)ccc3OCC(F)(F)C(F)(F)F)c2)n[nH]1		77.2 µM (active)
c1ccc(C[n+]2cccc3ccccc32)cc1	inactive	
O=C1CCC(C2CCCCC2)CC1	inactive	
Cc1c2ccccc2c(C)c2c1ccc1ccccc12		50 µM (active)
